# Reference: PubChem BioAssay (EPA / NIEHS)
# Calls of active or inactive are those of the source. The calls were made as follows: active = hit-call score of the fitted dose curve at least 0.9, where 1 is the maximum; inactive = score below 0.9.
# What was measured:
# [1] = read-out: Human Leukocyte Antigen - DR isotype (HLADR), HLA-DRA (gene 3122); test: BSK_CASM3C_HLADR: BioMAP Diversity Plus: CASM3C Assay for Human Leukocyte Antigen - DR isotype (HLADR) Biomarker Activity (AID 2283043); details: primary human coronary artery smooth muscle cells; actives raise or lower the signal;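 also: cell-surface HLA-DR protein level quantified by ELISA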
# [2] = read-out: Macrophage colony-stimulating factor (MCSF), CSF1 (gene 1435); test: BSK_CASM3C_MCSF: BioMAP Diversity Plus: CASM3C Assay for Macrophage colony-stimulating factor (MCSF) Biomarker Activity (AID 2283044); details: primary human coronary artery smooth muscle cells; actives raise or lower the signal;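 also: M-CSF protein amount quantified by ELISA after 24 h exposure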
# [3] = read-out: Low-density lipoprotein receptor (LDLR), LDLR (gene 3949); test: BSK_CASM3C_LDLR: BioMAP Diversity Plus: CASM3C Assay for Low-density lipoprotein receptor (LDLR) Biomarker Activity (AID 2283045); details: primary human coronary artery smooth muscle cells; actives raise or lower the signal;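 also: LDLR protein level on the cell surface quantified by ELISA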
# [4] = read-out: Monocyte Chemoattractant Protein-1 (MCP1), CCL2 (gene 6347); test: BSK_CASM3C_MCP1: BioMAP Diversity Plus: CASM3C Assay for Monocyte Chemoattractant Protein-1 (MCP1) Biomarker Activity (AID 2283046); details: primary human coronary artery smooth muscle cells; actives raise or lower the signal;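 also: MCP-1 level quantified by ELISA 24 h after dosing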
# [5] = BSK_CASM3C_Proliferation: Cell Proliferation Assessment in the BioMAP Diversity Plus: CASM3C Assay (AID 2283047); details: primary human coronary artery smooth muscle cells;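 also: sulforhodamine B total protein stain as relative cell number at 560 nm; sub-confluent cells exposed 48 h before staining; fitted both ways against DMSO so gain or loss of cell number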
# [6] = read-out: Monokine induced gamma interferon (MIG), CXCL9 (gene 4283); test: BSK_CASM3C_MIG: BioMAP Diversity Plus: CASM3C Assay for Monokine induced gamma interferon (MIG) Biomarker Activity (AID 2283048); details: primary human coronary artery smooth muscle cells; actives raise or lower the signal;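 also: MIG protein level measured by ELISA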
# [7] = read-out: serum amyloid A (SAA), SAA1 (gene 6288); test: BSK_CASM3C_SAA: BioMAP Diversity Plus: CASM3C Assay for serum amyloid A (SAA) Biomarker Activity (AID 2283049); details: primary human coronary artery smooth muscle cells; actives raise or lower the signal;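 also: SAA protein level quantified by ELISA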
# [8] = BSK_CASM3C_SRB: Viability Assessment in the BioMAP Diversity Plus: CASM3C Assay (AID 2283050); details: primary human coronary artery smooth muscle cells;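 also: cells exposed to compound for 24 h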
# [9] = read-out: Thrombomodulin, THBD (gene 7056); test: BSK_CASM3C_Thrombomodulin: BioMAP Diversity Plus: CASM3C Assay for Thrombomodulin Biomarker Activity (AID 2283051); details: primary human coronary artery smooth muscle cells; actives raise or lower the signal;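 also: thrombomodulin protein level measured by ELISA 24 h after dosing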
# [10] = read-out: Tissue Factor, F3 (gene 2152); test: BSK_CASM3C_TissueFactor: BioMAP Diversity Plus: CASM3C Assay for Tissue Factor Biomarker Activity (AID 2283052); details: primary human coronary artery smooth muscle cells; actives raise or lower the signal;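 also: cell surface tissue factor protein level read by ELISA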
# [11] = read-out: Interferon-gamma inducible Protein 10 (IP10), CXCL10 (gene 3627); test: BSK_hDFCGF_IP10: BioMAP Diversity Plus: hDFCGF Assay for Interferon-gamma inducible Protein 10 (IP10) Biomarker Activity (AID 2283053); details: primary human foreskin fibroblasts; actives raise or lower the signal
# Method in brief: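 Primary human foreskin fibroblasts exposed to chemicals for 24 h. IP-10 measured by ELISA; changes fitted bidirectionally against DMSO baseline.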
# [12] = read-out: Urokinase-type plasminogen activator receptor (uPAR), PLAUR (gene 5329); test: BSK_CASM3C_uPAR: BioMAP Diversity Plus: CASM3C Assay for Urokinase-type plasminogen activator receptor (uPAR) Biomarker Activity (AID 2283054); details: primary human coronary artery smooth muscle cells; actives raise or lower the signal;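 also: cell-surface uPAR protein level quantified by ELISA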
# [13] = read-out: Vascular cell adhesion molecule 1 (VCAM1), VCAM1 (gene 7412); test: BSK_CASM3C_VCAM1: BioMAP Diversity Plus: CASM3C Assay for Vascular cell adhesion molecule 1 (VCAM1) Biomarker Activity (AID 2283055); details: primary human coronary artery smooth muscle cells; actives raise or lower the signal;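 also: VCAM-1 protein level quantified by ELISA on the cells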
# [14] = read-out: Epidermal growth factor receptor (EGFR), EGFR (gene 1956); test: BSK_hDFCGF_EGFR: BioMAP Diversity Plus: hDFCGF Assay for Epidermal growth factor receptor (EGFR) Biomarker Activity (AID 2283057); details: primary human foreskin fibroblasts; actives raise or lower the signal
# Method in brief: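 Primary human foreskin fibroblasts (hDFCGF system), sampled 24 h after dosing; EGFR quantified by ELISA. Bidirectional fit relative to DMSO baseline; SRB total-protein staining in parallel cultures for cytotoxicity.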
# [15] = read-out: Interleukin-8 (IL8), CXCL8 (gene 3576); test: BSK_hDFCGF_IL8: BioMAP Diversity Plus: hDFCGF Assay for Interleukin-8 (IL8) Biomarker Activity (AID 2283058); details: primary human foreskin fibroblasts; actives raise or lower the signal
# Method in brief: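 Primary human foreskin fibroblasts (hDFCGF system) dosed with chemical; IL-8 measured by ELISA 24 hours later. Bidirectional curve fitting relative to DMSO baseline; cytotoxicity tracked in parallel cultures by SRB total protein staining.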
# [16] = BSK_hDFCGF_Proliferation: Cell Proliferation Assessment in the BioMAP Diversity Plus: hDFCGF Assay (AID 2283059); details: primary human foreskin fibroblasts;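 also: curves fitted for both rise and fall of signal versus DMSO baseline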
# Method in brief: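 Steps: dose primary human dermal fibroblasts (foreskin); […] fix in 10% TCA; stain with 0.1% SRB; read 560 nm; fit gain or loss of signal against DMSO.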
# [17] = read-out: Macrophage colony-stimulating factor (MCSF), CSF1 (gene 1435); test: BSK_hDFCGF_MCSF: BioMAP Diversity Plus: hDFCGF Assay for Macrophage colony-stimulating factor (MCSF) Biomarker Activity (AID 2283060); details: primary human foreskin fibroblasts; actives raise or lower the signal
# Method in brief: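 Human foreskin fibroblast primary cultures; M-CSF measured by ELISA 24 hours after chemical dosing. Bidirectional fitting relative to DMSO, with overt cytotoxicity tracked by parallel SRB total-protein staining (0.1% SRB, 10% TCA fixation, 560 nm).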
# [18] = BSK_hDFCGF_SRB: Viability Assessment in the BioMAP Diversity Plus: hDFCGF Assay (AID 2283061); details: primary human foreskin fibroblasts;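 also: cells exposed to compound for 24 h before the read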
# Method in brief: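 Human foreskin fibroblasts in 96-well plates were treated 24 h. Total protein was measured by 0.1% SRB staining after 10% TCA fixation, read at 560 nm. Data were fitted bidirectionally against DMSO.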
# [19] = read-out: TIMP metallopeptidase inhibitor 1 (TIMP1), TIMP1 (gene 7076); test: BSK_hDFCGF_TIMP1: BioMAP Diversity Plus: hDFCGF Assay for TIMP metallopeptidase inhibitor 1 (TIMP1) Biomarker Activity (AID 2283062); details: primary human foreskin fibroblasts; actives raise or lower the signal
# Method in brief: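 Human foreskin fibroblast primary cultures dosed for 24 h; secreted/surface TIMP-1 quantified by ELISA. Bidirectional curve fitting against DMSO baseline; cytotoxicity tracked in parallel cultures by SRB total-protein staining.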
# [20] = read-out: Collagen III, COL3A1 (gene 1281); test: BSK_hDFCGF_CollagenIII: BioMAP Diversity Plus: hDFCGF Assay for Collagen III Biomarker Activity (AID 2283056); details: primary human foreskin fibroblasts; actives raise or lower the signal
# Method in brief: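 Human foreskin fibroblast primary cultures sampled 24 h after dosing; Collagen III quantified by ELISA. Signal fitted bidirectionally against DMSO baseline.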
compound,measurement,setting,value
O=C(OC[C@H]1O[C@@H](OC(=O)c2cc(O)c(O)c(OC(=O)c3cc(O)c(O)c(O)c3)c2)[C@H](OC(=O)c2cc(O)c(O)c(OC(=O)c3cc(O)c(O)c(O)c3)c2)[C@@H](OC(=O)c2cc(O)c(O)c(OC(=O)c3cc(O)c(O)c(O)c3)c2)[C@@H]1OC(=O)c1cc(O)c(O)c(OC(=O)c2cc(O)c(O)c(O)c2)c1)c1cc(O)c(O)c(OC(=O)c2cc(O)c(O)c(O)c2)c1,AC50,[1],6.1 µM (active)
same,outcome,[2],inactive
same,outcome,[3],inactive
same,AC50,[4],6.1 µM (active)
same,AC50,[5],10 µM (active)
same,outcome,[6],inactive
same,outcome,[7],inactive
same,outcome,[8],inactive
same,outcome,[9],inactive
same,outcome,[10],inactive
same,AC50,[11],0.986 µM (active)
same,outcome,[12],inactive
same,outcome,[13],inactive
same,outcome,[14],inactive
same,outcome,[15],inactive
same,AC50,[16],3.77 µM (active)
same,AC50,[17],1.21 µM (active)
same,outcome,[18],inactive
same,outcome,[19],inactive
CCCCC(CC)COC(=O)CCCCCCCCC(=O)OCC(CC)CCCC (configuration not stated),outcome,[1],inactive
same,outcome,[2],inactive
same,outcome,[3],inactive
same,outcome,[4],inactive
same,AC50,[5],7.33 µM (active)
same,outcome,[6],inactive
same,outcome,[7],inactive
same,outcome,[8],inactive
same,outcome,[9],inactive
same,outcome,[10],inactive
same,AC50,[11],6.18 µM (active)
same,outcome,[12],inactive
same,outcome,[13],inactive
same,outcome,[20],inactive
same,outcome,[14],inactive
same,outcome,[15],inactive
same,outcome,[16],inactive
same,outcome,[17],inactive
same,outcome,[18],inactive
same,outcome,[19],inactive
CN(C)c1ccc(Cc2ccc(N(C)C)cc2)cc1,outcome,[1],inactive
same,outcome,[3],inactive
same,outcome,[4],inactive
same,outcome,[5],inactive
same,outcome,[6],inactive
same,outcome,[7],inactive
same,outcome,[8],inactive
same,AC50,[9],20 µM (active)
same,outcome,[10],inactive
same,outcome,[11],inactive
same,AC50,[12],2.98 µM (active)
same,outcome,[13],inactive
same,outcome,[20],inactive
same,outcome,[14],inactive
same,outcome,[15],inactive
same,AC50,[16],3 µM (active)
same,outcome,[17],inactive
same,outcome,[18],inactive
CCCCCCCCCCCCc1ccccc1,outcome,[1],inactive
same,outcome,[2],inactive
same,outcome,[3],inactive
same,outcome,[4],inactive
same,outcome,[5],inactive
same,outcome,[6],inactive
same,outcome,[7],inactive
same,outcome,[8],inactive
same,outcome,[9],inactive
same,outcome,[10],inactive
same,outcome,[11],inactive
same,outcome,[12],inactive
same,outcome,[13],inactive
same,outcome,[20],inactive
same,outcome,[14],inactive
same,outcome,[15],inactive
same,outcome,[16],inactive
same,outcome,[17],inactive
same,outcome,[18],inactive
same,outcome,[19],inactive
CC1(C)C(=O)N(Br)C(=O)N1Br,outcome,[1],inactive
same,outcome,[2],inactive
same,outcome,[3],inactive
same,outcome,[4],inactive
same,outcome,[5],inactive
same,outcome,[6],inactive
same,outcome,[7],inactive
same,outcome,[8],inactive
same,outcome,[9],inactive
same,outcome,[10],inactive
same,outcome,[11],inactive
same,outcome,[12],inactive
same,outcome,[13],inactive
same,outcome,[20],inactive
same,outcome,[14],inactive
same,outcome,[15],inactive
same,outcome,[16],inactive
same,outcome,[17],inactive
same,outcome,[18],inactive
same,outcome,[19],inactive
C=CCCCCCCCCC(=O)O,outcome,[1],inactive
same,outcome,[2],inactive
same,outcome,[3],inactive
same,outcome,[4],inactive
same,outcome,[5],inactive
same,outcome,[6],inactive
same,outcome,[7],inactive
same,outcome,[8],inactive
same,outcome,[9],inactive
same,outcome,[10],inactive
same,outcome,[11],inactive
same,outcome,[12],inactive
same,outcome,[13],inactive
same,outcome,[20],inactive
same,outcome,[14],inactive
same,outcome,[15],inactive
same,outcome,[16],inactive
same,outcome,[17],inactive
same,outcome,[18],inactive
same,outcome,[19],inactive
CC[C@H]1CC[C@H](NCc2cc3c(cc2OC)[C@H]2C[C@H]2C(=O)N3C)[C@H](c2ccccc2)N1,outcome,[1],inactive
same,outcome,[2],inactive
same,outcome,[3],inactive
same,outcome,[4],inactive
same,AC50,[5],7.17 µM (active)
same,outcome,[6],inactive
same,outcome,[7],inactive
same,outcome,[8],inactive
same,outcome,[9],inactive
same,outcome,[10],inactive
same,outcome,[11],inactive
same,outcome,[12],inactive
same,outcome,[13],inactive
same,AC50,[20],1.57 µM (active)
same,outcome,[14],inactive
same,outcome,[15],inactive
same,AC50,[16],20 µM (active)
same,outcome,[17],inactive
same,outcome,[18],inactive
same,outcome,[19],inactive
O=C1CCC(N2C(=O)c3ccccc3C2=O)C(=O)N1 (configuration not stated),outcome,[1],inactive
same,outcome,[2],inactive
same,outcome,[3],inactive
same,outcome,[4],inactive
same,outcome,[5],inactive
same,outcome,[6],inactive
same,outcome,[7],inactive
same,outcome,[8],inactive
same,outcome,[9],inactive
same,outcome,[10],inactive
same,outcome,[11],inactive
same,outcome,[12],inactive
same,outcome,[13],inactive
same,outcome,[20],inactive
same,outcome,[14],inactive
same,outcome,[15],inactive
same,outcome,[16],inactive
same,outcome,[17],inactive
same,outcome,[18],inactive
same,outcome,[19],inactive
COC(=O)c1c(Cl)c(Cl)c(C(=O)OC)c(Cl)c1Cl,outcome,[1],inactive
same,outcome,[2],inactive
same,outcome,[3],inactive
same,outcome,[4],inactive
same,outcome,[5],inactive
same,outcome,[6],inactive
same,outcome,[7],inactive
same,outcome,[8],inactive
same,outcome,[9],inactive
same,outcome,[10],inactive
same,outcome,[11],inactive
same,outcome,[12],inactive
same,outcome,[13],inactive
same,outcome,[20],inactive
same,outcome,[14],inactive
same,outcome,[15],inactive
same,outcome,[16],inactive
same,outcome,[17],inactive
same,outcome,[18],inactive
same,outcome,[19],inactive
